Assay outcomes as filed in PubChem.
S1P4 agonist: human S1P4 receptor agonism | S1P4-expressing cell line, agonist reporter assay | activation, % at 4.98 µM | 220,000 tested, 0.35% active | AID 1509; in the data active = activation above about 11%
S1P4 antagonist: antagonists of human S1P4 receptor; O95977; S1P4-expressing cells, antagonist mode, reporter read-out; inhibition, % at 4.98 µM; 220,000 tested, 0.26% active; in the data active = inhibition above about 29%
ROMK mod: modulates human ROMK potassium channel activity | Tet-inducible ROMK, thallium flux fluorescence; actives lie on both sides | B-score at 10 µM | 130,000 tested, 2% active;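 active = signal ratio slope over the read window, or its plate-corrected B-score, at least 3 SD from the plate mean, either direction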;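 note: B-score of the F/F0 ratio slope over 7 to 12 s after thallium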
S1P3 antagonist: S1P3 (human) receptor antagonism. CHO S1P3 NFAT-BLA reporter, FRET fluorescence, antagonist mode. inhibition, % at 4.98 µM. 170,000 tested, 0.27% active. AID 485;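 active = inhibition above the plate cutoff, the mean inhibition of test wells on that plate plus 3 SD, cut at about 28% in these data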;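 note: cells challenged with S1P at its EC80 of 0.8 µM; blue over green emission ratio from cleaved BLA substrate after 4 h stimulation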
Cl transport mod: KCC2 (human) Cl- transport modulation; Q9H2X9; KCC2 cells, thallium flux FluoZin-2 fluorescence; 190,000 tested, 2.2% active; B-score of Tl+ flux slope (higher = more flux/activation; lower = inhibition) at 10 µM;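 active = thallium flux slope and its plate-corrected score both differing from the plate sample mean at a set confidence after two filtering rounds, in either direction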;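 note: slope of fluorescence scaled to starting intensity during 10 to 20 s after thallium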
RAM network inh: inhibitors of the yeast RAM network. 190,000 tested, 1.8% active. S. cerevisiae dse1pr::URA3 reporter, 5-FOA growth OD615, 2 d; analog-sensitive cbk1-as2 kinase mutant strain. AID 868. inhibition, % at 50 µM;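 active = inhibition above a set limit, 3 SD over mean compound inhibition, cut at about 8.4% in these data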;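 note: inhibition rescues growth on 5-FOA so higher OD means more RAM inhibition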
RAM 5-FOA: restores 5-FOA growth of efflux-deficient yeast | max inhibition, % | shares compounds with RAM network inh | AID 1305 | S. cerevisiae efflux-deficient reporter strain, 5-FOA growth OD615, 2 days | 1,200 tested, under 10 active; call rule not given here
Of the large screens only hits and unclear results are named; the others gave an inactive call (follow-up assays come after a bar, where shown). An excerpt weighted towards active compounds, which were near 5.1% of everything screened.

O=C(O)COCC(=O)Nc1ccc(-n2cnnn2)cc1	none
O=C(Nc1ccc(Br)cc1)c1cccc(S(=O)(=O)Nc2cnc3ccccc3c2)c1	RAM network inh 15.2 | RAM 5-FOA inactive
O=C(CN(Cc1cccs1)S(=O)(=O)c1ccc(S(=O)(=O)NC2CCCCC2)cc1)Nc1ccccc1	RAM network inh 13.8 | RAM 5-FOA inactive
CN1CCN(NC(=O)c2ccc(Cl)s2)CC1	none
COc1ccc(/C=C/C(=O)NCCn2c(C)cc3ccccc32)cc1OC	none
CCCn1c(SCC(=O)NCc2ccccc2Cl)n[nH]c1=O	none
C/C(=N\S(=O)(=O)c1ccc(C)cc1)NC(=S)Nc1ccc(C)cc1	none
COc1cccc(-c2ccc(C#N)c(OC(=O)c3c(Cl)cccc3Cl)n2)c1	RAM network inh 12.2 (no result: ROMK mod, S1P3 antagonist) | RAM 5-FOA inactive
CCC1(C)CC(CCNS(=O)(=O)c2ccc(C)cc2)(c2ccc(C)cc2)CCO1 (centres undefined)	RAM network inh 16 (no result: ROMK mod, S1P3 antagonist) | RAM 5-FOA inactive
O=C(COC(=O)CNS(=O)(=O)c1cccc(Br)c1)Nc1ccccc1Sc1ccccc1	RAM network inh 15 | RAM 5-FOA inactive
O=c1c2ccccc2c(-c2ccccc2)nn1Cc1ccc(Cl)cc1	RAM network inh 14 (no result: ROMK mod, S1P3 antagonist) | RAM 5-FOA inactive
COc1ccc(N2C(=O)CCC(C(=O)NCCCN3CCC(C)CC3)C2c2ccc(OC)c(OC)c2)cc1 (centres undefined)	none (no result: ROMK mod)
CC(=O)Nc1ccc(S(=O)(=O)Nc2nc3ccccc3nc2Nc2ccc3ccccc3c2)cc1	RAM network inh 15.9 (no result: ROMK mod) | RAM 5-FOA inactive
COC(=O)C1=C(C(=O)OC)[C@@H]2N(Cc3ccccc3)c3ccccc3[C@@]23C[C@@H](C(=O)OC)N(C(=O)c2cccs2)C3=N1	none (no result: S1P4 agonist, S1P4 antagonist, ROMK mod, S1P3 antagonist, RAM network inh)
COc1cccc(CSc2nc3ccccc3cc2C=O)c1	RAM network inh 12 (no result: ROMK mod, S1P3 antagonist) | RAM 5-FOA inactive
CC1(C)CC(=O)C(Sc2ccccc2[N+](=O)[O-])=C(O)C1	none
CCOC(=O)Cc1c(C)c2ccc(N(CC)CC)cc2oc1=O	none (no result: ROMK mod, Cl transport mod)
CON/C=C(\C=Nc1ccc(Cl)cc1Cl)c1ncc(C(F)(F)F)cc1Cl	RAM network inh 13 (no result: ROMK mod, S1P3 antagonist, Cl transport mod) | RAM 5-FOA inactive
Cc1ccc(NC(=O)c2cc([N+](=O)[O-])ccc2NCc2cccnc2)cc1Cl	none (no result: ROMK mod, S1P3 antagonist)
Cn1c(CSc2nc3ccccc3s2)nnc1SCC(=O)NCc1cccnc1	none (no result: S1P3 antagonist)
CCC(=O)Nc1nc(-c2ccc3c(c2)OCCO3)cs1	none (no result: ROMK mod, S1P3 antagonist, Cl transport mod)
C/C(NCCN1CCOCC1)=C(\C#N)C(N)=O	none (no result: S1P3 antagonist, Cl transport mod)
COc1cc2c(cc1OC)-c1nnc(-c3cccs3)n1C1(CCCC1)C2	none (no result: ROMK mod, S1P3 antagonist)
COc1ccc(NS(=O)(=O)c2ccc3oc(SCc4ccc(F)cc4)nc3c2)cc1	RAM network inh 13 | RAM 5-FOA inactive
COc1cc(S(=O)(=O)Nc2ccccc2)ccc1N=Cc1c(C)[nH]n(-c2ccc(C)cc2)c1=O	RAM network inh 13 (no result: ROMK mod) | RAM 5-FOA inactive
CCC1=C(OC(=O)N(CC)CC)N2C(=O)OC(=NCCc3c[nH]c4ccccc34)[C@]2(C)[C@H]2C1=CC[C@H]1C(=O)N(CC(=O)OC)C(=O)[C@H]12	none (no result: S1P4 agonist, S1P4 antagonist, ROMK mod, S1P3 antagonist, RAM network inh)
COc1ccccc1/C=C/CN1CCCC(CCC(=O)NCc2ccc(F)c(F)c2)C1 (centres undefined)	none
COc1ccc(C(=O)NNC(=O)CSc2nnc(C)n2CC2CCCO2)cc1 (centres undefined)	none
COC(=O)NC1(C(F)(F)F)C(=O)Nc2c1c(=O)n(C)c(=O)n2C (centres undefined)	none
CCOc1cc(C(=S)N2CCCCC2)ccc1OCC(=O)NCc1ccccc1	none (no result: S1P3 antagonist, Cl transport mod)
Cc1ccc(SCCNC(=O)c2ccc(C)c(S(=O)(=O)Nc3cccc(C)c3)c2)cc1	RAM network inh 16 (no result: S1P3 antagonist) | RAM 5-FOA inactive
CCCCC(=O)Nc1cccc(-c2csc(-c3ccccc3)n2)c1	RAM network inh 18.5 | RAM 5-FOA inactive
COc1cccc(-c2nc(CS(=O)CC(=O)O)c(C)o2)c1 (centres undefined)	none (no result: ROMK mod)
COc1ccc(NC(=O)N2CCCC(c3nc(-c4ccc(C(C)C)cc4)no3)C2)cc1 (centres undefined)	RAM network inh 12 (no result: ROMK mod) | RAM 5-FOA inactive
O=C(COC(=O)CC(c1ccccc1)c1ccccc1)NCc1ccc(Cl)cc1	RAM network inh 13 (no result: ROMK mod) | RAM 5-FOA inactive
CC(C)Nc1ccc(C(CC(N)=O)NC(=O)Cc2ccc(Cl)cc2)cc1[N+](=O)[O-] (centres undefined)	none (no result: S1P4 agonist, S1P4 antagonist, ROMK mod, S1P3 antagonist, RAM network inh)
c1ccc2cc(Sc3ncnc4c3oc3ccccc34)ccc2c1	RAM network inh 13 (no result: ROMK mod, S1P3 antagonist) | RAM 5-FOA inactive
COc1ccc(-c2ccc(-c3noc(-c4ccccc4C)n3)c(OC)n2)cc1	RAM network inh 16.1 (no result: ROMK mod, Cl transport mod) | RAM 5-FOA inactive
CCOC(=O)C(C)Sc1nc2c(c(-c3cccs3)c1C#N)CCC2 (centres undefined)	RAM network inh 12 (no result: ROMK mod) | RAM 5-FOA inactive
COc1ccc(-c2ccc(-c3noc(C4CCCCC4)n3)c(OC)n2)cc1	RAM network inh 15.8 | RAM 5-FOA inactive
CCCN(N=Nc1cccc([N+](=O)[O-])c1)c1cccc([N+](=O)[O-])c1	RAM network inh 12 (no result: S1P3 antagonist) | RAM 5-FOA inactive
O=C(CSc1nnc(C2COc3ccccc3O2)o1)N1CCN(c2ccccc2)CC1 (centres undefined)	none
CCCCOc1ccc(/C=C2/Sc3ccccc3C2=O)cc1	RAM network inh 16.6 (no result: ROMK mod, S1P3 antagonist) | RAM 5-FOA inactive
COCCOC(=O)c1c(C)oc2ccc(OC(=O)COc3c(F)c(F)c(F)c(F)c3F)cc12	RAM network inh 16 (no result: S1P3 antagonist) | RAM 5-FOA inactive
NC(=O)CC[C@@H]1NC(=O)[C@@H]2CCCN2C(=O)c2cc([N+](=O)[O-])cc(I)c2NCCCC[C@@H](C(=O)NC(CC(=O)O)C(N)=O)NC1=O (some centres undefined)	none
CCOc1cc(NC(=O)c2ccccn2)c(OCC)cc1NC(=O)c1ccc(C)cc1	RAM network inh 12.0 | RAM 5-FOA inactive
COc1ccc(OC)c(NC(=O)CSCc2cnn(-c3ccccc3)c2-n2cccc2)c1	RAM network inh 16 (no result: ROMK mod) | RAM 5-FOA inactive
CCOC(=O)c1cc(C)sc1/N=C/C1=C(O)CCCC1=O	none (no result: ROMK mod)
CC(C)S(=O)(=O)C1=NSC2=NC(=O)/C(=C\c3ccc(-c4ccccc4)o3)C(=N)N21	RAM network inh 14 | RAM 5-FOA inactive
CCOC(=O)c1ccc(NC(=O)Nc2ccc3c4c(cccc24)C(=O)N3CC)cc1	RAM network inh 18.4 (no result: ROMK mod) | RAM 5-FOA inactive
Cc1ccc(C(=O)c2cc3ccccc3o2)cc1C	RAM network inh 15 (no result: ROMK mod, S1P3 antagonist, Cl transport mod) | RAM 5-FOA inactive
CN(C)c1ccc(/C=N/NC(=O)c2ccco2)cc1	none (no result: ROMK mod)
COc1cc(NC(=O)CSCc2cnn(-c3ccccc3)c2-n2cccc2)cc(OC)c1	RAM network inh 20 (no result: ROMK mod, Cl transport mod) | RAM 5-FOA inactive
